Screening results from PubChem BioAssay.
FMDV inh: blocks foot and mouth disease virus; actives 1.2% (n = 410,000); FMDV antiviral cell-based qHTS; AID 1159524; Potency, µM (doses to about 57.9 µM), inactives show top-dose activity change, negative = inhibition, most hits filed as inhibitors; calls by dose curve; tested in HEK293T cells; further: read-out not given here; potency means the concentration at half of the fitted maximal effect; on the % scale 0 is the no-effect control and ±100 the full control effect; nearly all actives have a fitted effect of over 45% in size
CHX counter: counter-screen for Shiga toxin inhibitors: cycloheximide protein synthesis inhibition; actives 12% (n = 300,000); max response, %; cell reporter, cycloheximide protein synthesis inhibition counterscreen; in the data active means max response mostly above about 13%, no sharp cut-off; inactive means mostly below about 14%; further: read at 38.3 µM for the half of the compounds with a filed dose; 0% is about no effect
MARV entry inh: blocks Marburg virus binding to or entry into cells; Marburg virus pseudotyped entry inhibition, cell reporter; actives 1.8% (n = 300,000); Potency, µM (series often up to 37.8 µM), for the others: top-dose activity change, negative = inhibition, most hits filed as inhibitors; calls by dose curve; tested in HEK293 cells; further: potency means the concentration at half of the fitted maximal effect; on the % scale 0 is the no-effect control and ±100 the full control effect
LASV entry inh: inhibitors of Lassa virus binding or cell entry; Lassa virus pseudotype entry inhibition, cell reporter; Potency, µM (doses to about 37.9 µM), inactives show top-dose activity change, negative = inhibition, most hits filed as inhibitors; actives 1.2% (n = 300,000); AID 540256; calls by dose curve; tested in HEK293 cells; further: potency means the concentration at half of the fitted maximal effect; on the % scale 0 is the no-effect control and ±100 the full control effect; nearly all actives have a fitted effect of over 50% in size
Shiga inhibitor: inhibitors of Shiga toxin in Vero cells; Vero cells, Shiga toxin protein synthesis inhibition reporter; inhibition, % at 38.7 µM; actives 9.2% (n = 290,000); AID 2315; in the data active means inhibition mostly above about 28%, no sharp cut-off; inactive means mostly below about 43%; further: 0% is about no effect
HCV inhibitor: inhibitors of hepatitis C virus infection; Huh7.5.1 HCVcc-Cre infection, luciferase reporter, 44 h; Potency, µM (series often up to 41.8 µM), for the others: at the top dose activity change, negative = inhibition, actives largely listed as inhibitors; actives 3.4% (n = 340,000); active means well fitted inhibition curve with a large enough effect; inconclusive means small, poorly fitted or top-dose-only effect, or another doubt; inactive means no such curve, though single readings can be large or run the other way; further: potency means the concentration at half of the fitted maximal effect; on the % scale 0 is the no-effect control and ±100 the full control effect
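Cells seeded at 1,000/well and cultured 4 h, then compounds added followed by HCVcc-Cre virus (~0.5 moi). After 44 h further culture, luciferase substrate was added, plates held 15 min at room temperature, and luminescence read for 15 sec.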
Numbers without * were called inactive; ? = inconclusive; . = no result shown; [ ] = remark or other dose. Rows were chosen to be rich in hits. Some 13% of all compounds tested hit in one or more screens of this group.

SMILES	FMDV inh	CHX counter	MARV entry inh	LASV entry inh	Shiga inhibitor	HCV inhibitor
COc1cc(Cl)ccc1OCc1cc(C(=O)NC(C)Cc2cccnc2)no1 (stereo unspecified)	-11%	48*	12%	?	53*	7%
CN(C)c1ccc(NC(=O)CCn2c(=S)oc3ccccc32)cc1	58%	55*	.	.	95*	-26%
C/C(=N\NC(=O)c1ccc(N2CCCC2=O)cc1)c1ccc(O)cc1O	0%	-7	.	.	-15	?
O=C(COc1ncnc2scc(-c3ccc(F)cc3)c12)NCc1ccco1	-23%	4	-17%	9%	11	-7%
O=C(Oc1cccc(/C=N/NC(=O)c2ccccn2)c1)c1ccc([N+](=O)[O-])cc1	-30%	-1	-29%	?	-18	8%
CCCCc1nc2cc(C(=O)N3CCCC(COC)C3)ccc2o1 (stereo unspecified)	33%	63*	26%	-15%	73*	8%
CCSC(=O)N1CCCCCC1	-26%	.	.	.	.	0%
O=C(CSc1oc(-c2ccc(F)cc2)nc1S(=O)(=O)c1ccc(Cl)cc1)c1ccccc1	11%	.	?	?	.	.
CC(=O)NCCc1nc2ccccc2n1CCCCOc1ccccc1	-2%	-4	.	.	3	-1%
CCCCOc1ccc(S(=O)(=O)Nc2cc(OC)ccc2OC)cc1	.	12	?	-27%	10	10µM*
CN(C(=O)c1cc(-c2ccccc2)on1)C1CCCCC1	23%	37*	?	?	73*	-13%
CNC(=O)c1ccc2c(c1)N(Cc1ccccc1Cl)C(=O)c1ccccc1S2	-16%	.	.	1%[46.1 µM]	.	.
Cc1ccc2nc(C)cc(Nc3ccc([N+](=O)[O-])cc3)c2c1	-10%	-6	?	?	-10	3.5µM*
CCCOP(=O)(c1ccc(N(C)C)cc1)C(O)c1c(Cl)cccc1Cl (stereo unspecified)	40%	-2	?	0%	3	7%
O=C(Nc1ccc(CN2CCOCC2)cc1)c1ccc(Cl)cc1Cl	-11%	17*	.	.	11	10µM*
O=C(CN1C(=O)c2ccccc2S1(=O)=O)c1ccc2c(c1)OCCCO2	3.2µM*	-11	?	?	-27	18%
Cc1ccc(NC(=S)NNC(=O)c2ccccc2O)c(C)c1	10%	33*	?	-17%[46.1 µM]	97*	-15%
CC(=O)Oc1ccc(C2=NN(c3ccccc3)C(c3ccccc3)C2)cc1 (stereo unspecified)	-12%	19	.	.	18	?
CCOc1ccc(NC(=O)NNC(=O)C2CCC(C(C)(C)C)CC2)cc1 (stereo unspecified)	-12%	9	.	.	7	9%
COc1ccc(Cc2nc(-c3ccc(-n4cccc4)cc3)no2)cc1OC	?	14	.	.	14	10µM*
CCOC(=O)NC(=O)/C(C=Nc1ccc(Cl)c(Cl)c1Cl)=C(\C)O	8%	-1	1%	3%	-2	12%
COC1C=CC(CNC(=O)c2cc3c(=O)n4cccc(C)c4nc3n2C)(OC)O1 (stereo unspecified)	?	8	.	.	31	-14%
O=C(c1cccc(S(=O)(=O)N2CCN(c3ccc(F)cc3)CC2)c1)N1CCCC(C(F)(F)F)C1 (stereo unspecified)	?	.	7.9µM*	?	.	?
COCCNC(=O)C1(C)Cc2c(-c3cccc(NC(C)=O)c3)ccnc2O1 (stereo unspecified)	0%	.	.	.	.	.
CCOc1ccccc1N=Nc1c(C)[nH]n(C(N)=S)c1=O	-22%	1	14%[46.1 µM]	12%[46.1 µM]	-5	10µM*
SMILES	FMDV inh	CHX counter	MARV entry inh	LASV entry inh	Shiga inhibitor	HCV inhibitor
CC(=O)Nc1ccc(NC(=O)C(C)OC(=O)C2(c3ccc(Cl)cc3)CCCC2)cc1 (stereo unspecified)	-30%	-2	1%	-28%	-13	-6%
Cc1ccc(/C=N\Nc2nc3ccc(Cl)cc3[nH]2)o1	32%	41*	-15%	?	119*	-15%
O=C1c2ccccc2C(=O)N1OCCCN1C(=O)c2ccccc2S1(=O)=O	18%	.	16%	8%[46.1 µM]	.	27%
COC(=O)[C@@H]1C[C@]2(OC(=O)c3ccccc3)C=CC(=O)C[C@@H]2N1C(=O)OCc1ccccc1	22µM*	-5	?	7.3µM*	-18	?
Cc1ccccc1SCCNC(=O)c1ccccc1Br	35%	43*	-16%[46.1 µM]	?	99*	-9%
O=C1CN(C(=O)COC(=O)c2ccccc2O)c2ccccc2N1	5%	1	6%	-15%	5	3%
